Screens from PubChem.
Hits are enriched below; roughly 21% of the tested compounds scored in any of these assays.
TDP1 cell CPT = qHTS for Inhibitors of human tyrosyl-DNA phosphodiesterase 1 (TDP1): qHTS in cells in presence of CPT; chicken DT40 Tdp1-/-;hTDP1 cells + 20 nM CPT, ATP luminescence, 48 h; Potency, µM (doses to about 46.2 µM), most hits filed as inhibitors; actives 12% (n = 420,000); AID 686979, 2013; further: nearly all actives have a fitted effect of over 55% in size
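Cell growth measured by CellTiter-Glo luminescence after a minimum 48 h, 37 C compound exposure with 20 nM CPT in Tdp1-knockout DT40 cells stably expressing hTDP1, seeded 400/well; qHTS titration format.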
TDP1 cell noCPT = qHTS for Inhibitors of human tyrosyl-DNA phosphodiesterase 1 (TDP1): qHTS in cells in absence of CPT | DT40 Tdp1-/- hTDP1 cells, no CPT, ATP luminescence, 48 h | Potency, µM (titrated, usually from 46.2 µM), hits mostly inhibitors | actives 15% (n = 420,000); further: nearly all actives have a fitted effect of over 55% in size
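Cells were dispensed at 400 per well, compounds added by pin tool, plates incubated ≥48 hr at 37 °C, then CellTiter-Glo added for 30 min at room temperature before luminescence reading. Line: DT40 Tdp1-/- complemented with hTDP1; camptothecin omitted.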
IL1B secr inh = qHTS for Inhibitors of Inflammasome Signaling: IL-1-beta AlphaLISA Primary Screen. AID 743279, 2014. THP-1 LPS/ATP IL-1B secretion, AlphaLISA, 16 h; stronger effect = lower value. activity change, % at 57.5 µM. actives 4.7% (n = 360,000); in the data active means activity change below about -50%; inconclusive means mostly about -30% to -49%
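THP-1 cells pretreated 1 hr with compounds (up to 57.5 uM final), then stimulated with LPS (250 ng/mL final) plus ATP (1.25 mM final); secreted IL-1B measured by AlphaLISA after 16 hr, decreased signal indicating inhibition.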
ClpP mod = qHTS Assay for Activators of ClpP; ATP-dependent Clp protease proteolytic subunit (Bacillus subtilis (strain 168)), P80244; purified B. subtilis ClpP, FRET peptide cleavage, 20 min; actives 1.9% (n = 340,000); Potency, µM (highest dose often 57.5 µM); active means well fitted falling curve with a large enough effect; inconclusive means small, poorly fitted or top-dose-only effect; inactive means no such curve, though single readings can be large or run the other way; further: the source files actives as falling curves though it sought activators and does not explain the sign; nearly all actives have a fitted effect of over 65% in size
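Buffer: 100 mM Tris/HCl pH8, 100 mM KCl, 0.05% low protease BSA, 2.5% glycerol, 0.01% Tween-20. ClpP 10 microg/mL final; 20 min RT; delta FRET normalized to ADEP and DMSO controls.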
D3 antag = qHTS of D3 Dopamine Receptor Antagonist: qHTS; D3R cells, DiscoveRx beta-arrestin luminescence, antagonist mode; stronger effect = lower value; max response, negative = inhibition, %; actives 2.5% (n = 360,000); AID 652054, 2013; in the data active means max response below about -50%; inconclusive means no clear call, values can overlap the other calls
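Cells expressing the human receptor were seeded at 1500 cells/well, incubated overnight at 37 degrees C in 5% CO2, then exposed to library compounds with dopamine controls for 90 minutes at 37 degrees C before luminescent detection.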
DRD3 agonist = qHTS of D3 Dopamine Receptor Agonist: qHTS. D(3) dopamine receptor (Homo sapiens), P35462. D3R DiscoveRx beta-arrestin cells, luminescence, 90 min. max activation, %. actives 0.58% (n = 410,000). AID 652048, 2013; in the data active means max activation above about 30%
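Agonist mode: compounds and dopamine controls were applied to plated cells for 90 min at 37 degrees C after an overnight attachment at 1500 cells/well. Luminescent read-out followed 30 - 60 minutes at room temperature with DiscoveRx detection reagent.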
Large screens that a line does not name were inactive. Unless noted, the call rests on the fitted dose curve; in most records, active means well fitted inhibition curve with a large enough effect; inconclusive means small, poorly fitted or top-dose-only effect; inactive means flat fitted curve, though single readings scatter.

COC(=O)Nc1cc([N+](=O)[O-])ccc1OC	none
COc1cc(Cl)c(NC(=O)CCc2nc3cccnc3n2-c2ccccc2)c(OC)c1	TDP1 cell CPT inconclusive, TDP1 cell noCPT inconclusive (no result: IL1B secr inh, D3 antag)
COc1ccc(CCNC(=O)c2ccc3nc(-c4ccco4)c(-c4ccco4)nc3c2)cc1OC	TDP1 cell CPT 21µM, TDP1 cell noCPT 21µM, IL1B secr inh -53, D3 antag inconclusive
CC(=O)c1cc(C(=O)N2CCCC(CCC(=O)N(C)CCc3ccccn3)C2)cs1 (centres undefined)	none
c1ccc(Nc2nc(Nc3ccccc3)nc(N3CCNCC3)n2)cc1	TDP1 cell CPT inconclusive, TDP1 cell noCPT inconclusive, IL1B secr inh -71 (no result: ClpP mod)
CCOC(=O)C1CCCN(c2c(C(=O)c3ccccc3)cnc3ccc(OC)cc23)C1 (centres undefined)	TDP1 cell CPT 15µM, TDP1 cell noCPT 21µM
COc1ccccc1N1CCN(C(c2ccccc2)c2nnnn2Cc2ccccc2)CC1 (centres undefined)	TDP1 cell CPT 14.1µM, TDP1 cell noCPT 15.8µM (no result: IL1B secr inh, D3 antag, DRD3 agonist)
CCCCNc1ncnc2c1cnn2-c1ccc(Cl)cc1	TDP1 cell CPT 3.7µM, TDP1 cell noCPT 4.6µM, D3 antag inconclusive
COc1cc(NC(=O)C(Cc2ccccc2)NS(=O)(=O)c2cccs2)cc(OC)c1 (centres undefined)	TDP1 cell CPT 23µM (no result: IL1B secr inh, D3 antag)
O=C(NCc1cccs1)c1ccc2c(c1)sc1nc(-c3ccc(F)cc3)cn12	TDP1 cell noCPT inconclusive (no result: IL1B secr inh, D3 antag)
CNc1c(Br)cc(/C=C2\C=C(C(O)c3cc(Br)c(NC)c(Br)c3)c3ccccc32)cc1Br (centres undefined)	TDP1 cell CPT inconclusive (no result: IL1B secr inh, D3 antag, DRD3 agonist)
Cc1noc(C)c1C(=O)N1CCN(Cc2ccc3c(c2)OCO3)CC1	none
Cc1ncc2c(c1CNC(=O)c1ccc3c(c1)OCO3)CCN(C(=O)c1noc3c1CCCC3)C2	none (no result: IL1B secr inh, ClpP mod, D3 antag, DRD3 agonist)
CCN(c1ccc(F)cc1)S(=O)(=O)c1ccc2[nH]cc(C(=O)NCCCN3CCOCC3)c(=O)c2c1	none
CSc1ccccc1C(=O)Nc1cccc([N+](=O)[O-])c1	none
COc1ccccc1N(CC(=O)NC(C)(C)C)C(=O)CCC(=O)Nc1nccs1	none
Cn1cc(CN2CCC(C(=O)NC(c3ccc(F)cc3)c3ccc4ccccc4n3)CC2)c2ccccc21 (centres undefined)	TDP1 cell CPT 12µM, TDP1 cell noCPT 7.3µM, IL1B secr inh -81, D3 antag -58
Cc1ccc(-c2noc(CSc3nnc(C)n3-c3ccc(F)cc3)n2)cc1	none (no result: IL1B secr inh, D3 antag)
CCc1cccc(N(C(=O)c2csnn2)C(C(=O)NC(C)(C)C)c2ccccn2)c1 (centres undefined)	IL1B secr inh -56 (no result: ClpP mod)
COc1ccc(Nc2nc(N)c([N+](=O)[O-])c(NCCO)n2)cc1	none (no result: IL1B secr inh, ClpP mod)
Cc1nc(NC(=O)CC(C)C)sc1-c1csc(Nc2ccc(Cl)cc2Cl)n1	TDP1 cell CPT inconclusive, TDP1 cell noCPT 18µM, ClpP mod inconclusive
CCS(=O)(=O)Nc1ccc(-c2nnc(SCC(=O)OC)o2)cc1	IL1B secr inh -85
O=C(NCc1ccccc1)C(C1CC1)n1c(=O)c(-c2ccco2)nc2ccccc21 (centres undefined)	TDP1 cell CPT 13µM, TDP1 cell noCPT 16µM
COc1cccc(CNC(=O)c2ccc(C)c(NC3=NC4CS(=O)(=O)CC4S3)c2)c1 (centres undefined)	none
O=C1CC(c2ccccc2)CC(O)=C1C=NCc1ccccc1 (centres undefined)	none
COC(=O)[C@]1(CC(C)C)N[C@H](c2ccc(-c3ccccc3)cc2)[C@@H]2C(=O)N(C)C(=O)[C@@H]21	TDP1 cell CPT inconclusive, TDP1 cell noCPT inconclusive, ClpP mod inconclusive
Brc1ccc(OCCCCCN2CCOCC2)cc1	IL1B secr inh -59.0 (no result: ClpP mod)
Cc1ccc(S(=O)(=O)N2CCN(c3nc(Nc4ccccc4O)nc4ccccc34)CC2)cc1	TDP1 cell CPT inconclusive, TDP1 cell noCPT inconclusive (no result: IL1B secr inh, D3 antag, DRD3 agonist)
CCc1ccc(C2CC(=O)c3c([nH]c(C(=O)OCC4CCCCC4)c3C)C2)cc1 (centres undefined)	TDP1 cell noCPT inconclusive (no result: IL1B secr inh, D3 antag)
COc1ccc(C2=NN(CCC(=O)NCc3cccs3)C(=O)CC2)cc1	none (no result: ClpP mod)
COc1ccc(C)cc1NS(=O)(=O)c1ccc2c(c1)CCCN2C(C)=O	TDP1 cell CPT inconclusive, TDP1 cell noCPT inconclusive (no result: IL1B secr inh, D3 antag)
O=C1C2CCCCN2C(=O)N1CCCCN1CCN(c2cccc(Cl)c2)CC1 (centres undefined)	TDP1 cell noCPT inconclusive, D3 antag -60
CCc1noc(C)c1C(=O)N1CCN(S(=O)(=O)c2cccs2)CC1	none
Cc1ccc(NS(=O)(=O)c2ccc3c(c2)n(C)c(=O)n3C)c(C)c1	TDP1 cell CPT inconclusive, TDP1 cell noCPT inconclusive, IL1B secr inh -54.4
CN(C)c1ccc(-c2nn3c(-c4ccc(Cl)cc4)nnc3s2)cc1	TDP1 cell noCPT inconclusive, ClpP mod inconclusive
O=C(O)c1cc(N/N=C/c2c(O)ccc3ccccc23)ccc1Cl	none
COc1ccc(/C=N/NC(=O)CC(=O)NC2CCCCC2)cc1	none (no result: ClpP mod)
COc1ccccc1N1CCN(C(c2ccc(F)cc2)c2nnnn2C(C)C)CC1 (centres undefined)	ClpP mod 17.8µM
Cc1c2ccccc2nc2c(F)c(NCCO)c(F)c(F)c12	TDP1 cell CPT inconclusive, TDP1 cell noCPT inconclusive, IL1B secr inh -86.6
CCOc1ccc(Br)cc1C1C(C(=O)OC)=C(N)Oc2cc(N(C)C)ccc21 (centres undefined)	TDP1 cell CPT 5.2µM, TDP1 cell noCPT inconclusive, D3 antag inconclusive
Cc1cccn2c(=O)c(/C=C(\C#N)c3nc4ccccc4s3)c(Oc3ccc(Br)cc3)nc12	TDP1 cell CPT 7.3µM, TDP1 cell noCPT 6.5µM, ClpP mod inconclusive (no result: IL1B secr inh, D3 antag)
CC(C)CNC(=O)C1(C)CCCN1C(=O)c1cc2ccccc2s1 (centres undefined)	none
CC(C)n1cc(CN2CCCC(CNS(=O)(=O)c3cccc4cccnc34)C2)cn1 (centres undefined)	none
C=C(C)CCC(C)N1CCC(n2nccc2NC(=O)CCCc2ccccc2)CC1 (centres undefined)	TDP1 cell CPT inconclusive, TDP1 cell noCPT inconclusive, D3 antag -60
